Source: the supplement of paper PMC12067093, “Discovery and optimisation of a covalent ligand for TRIM25 and its application to targeted protein ubiquitination” (Chemical Science, 2025)
About 21,000 targets were measured; listed, in parts, are those with the largest changes and a random draw of the rest.

compound: Cc1cc(ccc1-c1ccccc1)C(=O)N1CCCN(CC1)C(=O)CCl [compound 10]; experiment: probe-labelled cysteine peptide fold change vs DMSO (competition) (log2 fold change); higher = less target engagement (more negative = stronger competition); settings: 10 µM; THP-1; incubation time: 4 h
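Further: competitive profiling in live THP-1 cells: cysteine peptides tagged with an iodoacetamide desthiobiotin (IA-DTB) probe, intensity after compound treatment relative to DMSO-treated cells.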

Chain of UniProt Q9NS86 (Q9NS86 whole entry, looked up): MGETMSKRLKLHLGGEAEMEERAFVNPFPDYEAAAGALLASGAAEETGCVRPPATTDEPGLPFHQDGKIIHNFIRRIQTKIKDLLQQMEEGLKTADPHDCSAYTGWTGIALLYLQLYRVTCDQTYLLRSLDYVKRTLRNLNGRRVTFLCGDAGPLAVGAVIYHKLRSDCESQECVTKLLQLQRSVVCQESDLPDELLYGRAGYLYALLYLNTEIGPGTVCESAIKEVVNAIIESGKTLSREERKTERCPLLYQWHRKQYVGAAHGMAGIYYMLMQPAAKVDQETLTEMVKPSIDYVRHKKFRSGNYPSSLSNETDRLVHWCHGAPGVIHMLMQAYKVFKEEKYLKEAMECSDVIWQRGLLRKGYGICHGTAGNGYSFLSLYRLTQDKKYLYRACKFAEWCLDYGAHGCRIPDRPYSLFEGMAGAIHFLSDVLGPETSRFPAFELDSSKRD
Chain of UniProt P50213 (P50213 whole entry, looked up): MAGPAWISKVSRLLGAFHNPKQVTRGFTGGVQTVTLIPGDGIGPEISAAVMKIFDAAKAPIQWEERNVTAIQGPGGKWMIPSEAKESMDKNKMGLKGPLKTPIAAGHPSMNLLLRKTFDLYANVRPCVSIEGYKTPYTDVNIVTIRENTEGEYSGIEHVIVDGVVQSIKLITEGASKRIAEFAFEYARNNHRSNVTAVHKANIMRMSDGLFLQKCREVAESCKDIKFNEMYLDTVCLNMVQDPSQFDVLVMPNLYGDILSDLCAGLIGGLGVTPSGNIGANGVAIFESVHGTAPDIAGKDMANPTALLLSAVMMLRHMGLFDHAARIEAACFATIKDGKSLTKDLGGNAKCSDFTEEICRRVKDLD
Chain of UniProt P41252 (P41252 whole entry, looked up): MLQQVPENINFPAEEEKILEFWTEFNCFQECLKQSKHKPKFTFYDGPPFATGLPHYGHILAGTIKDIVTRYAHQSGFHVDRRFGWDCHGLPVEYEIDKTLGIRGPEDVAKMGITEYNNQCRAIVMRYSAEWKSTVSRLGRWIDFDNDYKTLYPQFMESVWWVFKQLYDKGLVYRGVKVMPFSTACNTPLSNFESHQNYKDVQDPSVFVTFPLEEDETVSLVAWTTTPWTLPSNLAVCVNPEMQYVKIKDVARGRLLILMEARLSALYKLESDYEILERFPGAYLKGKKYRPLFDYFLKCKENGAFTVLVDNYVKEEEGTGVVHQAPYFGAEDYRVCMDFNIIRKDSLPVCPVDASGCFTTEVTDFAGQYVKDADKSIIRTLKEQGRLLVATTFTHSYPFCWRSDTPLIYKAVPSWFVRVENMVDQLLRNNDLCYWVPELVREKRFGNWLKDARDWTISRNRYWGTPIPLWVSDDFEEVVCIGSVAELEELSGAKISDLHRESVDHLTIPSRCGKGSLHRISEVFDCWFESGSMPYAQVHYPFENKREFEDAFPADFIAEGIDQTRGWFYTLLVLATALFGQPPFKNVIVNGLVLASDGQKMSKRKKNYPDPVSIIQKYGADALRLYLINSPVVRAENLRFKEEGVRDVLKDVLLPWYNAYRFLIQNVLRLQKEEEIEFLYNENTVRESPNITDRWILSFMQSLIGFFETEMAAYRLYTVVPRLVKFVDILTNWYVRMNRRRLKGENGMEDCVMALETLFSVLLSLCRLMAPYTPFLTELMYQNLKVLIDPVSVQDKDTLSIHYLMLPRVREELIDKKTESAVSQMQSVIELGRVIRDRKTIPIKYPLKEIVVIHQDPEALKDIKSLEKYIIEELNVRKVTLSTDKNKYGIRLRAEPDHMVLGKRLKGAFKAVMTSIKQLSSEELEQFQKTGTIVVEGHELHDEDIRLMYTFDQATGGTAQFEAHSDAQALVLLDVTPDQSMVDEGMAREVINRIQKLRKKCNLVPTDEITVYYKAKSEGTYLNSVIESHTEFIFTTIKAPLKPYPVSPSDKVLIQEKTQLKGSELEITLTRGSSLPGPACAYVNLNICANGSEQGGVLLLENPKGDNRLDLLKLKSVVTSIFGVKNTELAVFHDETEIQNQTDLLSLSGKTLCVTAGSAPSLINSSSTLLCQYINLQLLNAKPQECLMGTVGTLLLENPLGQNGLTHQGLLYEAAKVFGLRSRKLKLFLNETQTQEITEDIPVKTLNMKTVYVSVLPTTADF
Chain of UniProt Q9Y4C1 (Q9Y4C1 whole entry, looked up): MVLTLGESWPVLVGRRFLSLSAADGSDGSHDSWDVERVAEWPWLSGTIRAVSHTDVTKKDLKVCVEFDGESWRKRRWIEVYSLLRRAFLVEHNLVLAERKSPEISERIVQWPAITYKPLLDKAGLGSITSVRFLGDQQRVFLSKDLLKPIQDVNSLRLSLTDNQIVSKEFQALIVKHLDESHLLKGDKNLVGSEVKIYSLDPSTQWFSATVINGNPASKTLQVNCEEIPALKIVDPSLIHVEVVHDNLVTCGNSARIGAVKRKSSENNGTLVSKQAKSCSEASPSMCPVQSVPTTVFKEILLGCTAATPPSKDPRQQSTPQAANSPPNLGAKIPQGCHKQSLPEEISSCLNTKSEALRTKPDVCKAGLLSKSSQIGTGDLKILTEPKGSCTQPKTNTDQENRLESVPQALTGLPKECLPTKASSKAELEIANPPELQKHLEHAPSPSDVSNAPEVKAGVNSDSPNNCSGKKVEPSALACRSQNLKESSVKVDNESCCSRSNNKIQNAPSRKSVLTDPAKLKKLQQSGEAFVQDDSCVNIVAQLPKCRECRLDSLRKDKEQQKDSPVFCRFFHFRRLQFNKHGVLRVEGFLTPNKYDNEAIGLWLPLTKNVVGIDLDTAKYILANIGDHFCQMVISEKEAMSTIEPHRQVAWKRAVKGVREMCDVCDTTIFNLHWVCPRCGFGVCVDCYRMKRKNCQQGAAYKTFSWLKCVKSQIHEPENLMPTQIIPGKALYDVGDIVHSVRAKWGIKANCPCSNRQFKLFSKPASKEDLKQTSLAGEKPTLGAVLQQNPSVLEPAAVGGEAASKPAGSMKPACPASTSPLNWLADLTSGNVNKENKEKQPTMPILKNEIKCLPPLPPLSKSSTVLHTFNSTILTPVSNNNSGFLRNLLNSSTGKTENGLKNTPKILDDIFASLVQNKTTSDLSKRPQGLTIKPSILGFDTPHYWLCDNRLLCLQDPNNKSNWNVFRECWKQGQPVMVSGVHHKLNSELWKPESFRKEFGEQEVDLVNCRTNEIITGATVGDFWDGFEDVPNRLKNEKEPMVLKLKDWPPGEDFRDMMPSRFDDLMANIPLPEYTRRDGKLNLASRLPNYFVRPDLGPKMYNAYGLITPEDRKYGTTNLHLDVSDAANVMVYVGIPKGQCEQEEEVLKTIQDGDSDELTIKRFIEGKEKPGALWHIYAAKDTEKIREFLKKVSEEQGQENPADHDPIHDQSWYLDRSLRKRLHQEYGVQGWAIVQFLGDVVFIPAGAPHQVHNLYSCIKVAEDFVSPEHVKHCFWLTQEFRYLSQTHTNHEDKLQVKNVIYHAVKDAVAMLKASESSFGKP
Chain of UniProt Q00839 (Q00839 whole entry, looked up): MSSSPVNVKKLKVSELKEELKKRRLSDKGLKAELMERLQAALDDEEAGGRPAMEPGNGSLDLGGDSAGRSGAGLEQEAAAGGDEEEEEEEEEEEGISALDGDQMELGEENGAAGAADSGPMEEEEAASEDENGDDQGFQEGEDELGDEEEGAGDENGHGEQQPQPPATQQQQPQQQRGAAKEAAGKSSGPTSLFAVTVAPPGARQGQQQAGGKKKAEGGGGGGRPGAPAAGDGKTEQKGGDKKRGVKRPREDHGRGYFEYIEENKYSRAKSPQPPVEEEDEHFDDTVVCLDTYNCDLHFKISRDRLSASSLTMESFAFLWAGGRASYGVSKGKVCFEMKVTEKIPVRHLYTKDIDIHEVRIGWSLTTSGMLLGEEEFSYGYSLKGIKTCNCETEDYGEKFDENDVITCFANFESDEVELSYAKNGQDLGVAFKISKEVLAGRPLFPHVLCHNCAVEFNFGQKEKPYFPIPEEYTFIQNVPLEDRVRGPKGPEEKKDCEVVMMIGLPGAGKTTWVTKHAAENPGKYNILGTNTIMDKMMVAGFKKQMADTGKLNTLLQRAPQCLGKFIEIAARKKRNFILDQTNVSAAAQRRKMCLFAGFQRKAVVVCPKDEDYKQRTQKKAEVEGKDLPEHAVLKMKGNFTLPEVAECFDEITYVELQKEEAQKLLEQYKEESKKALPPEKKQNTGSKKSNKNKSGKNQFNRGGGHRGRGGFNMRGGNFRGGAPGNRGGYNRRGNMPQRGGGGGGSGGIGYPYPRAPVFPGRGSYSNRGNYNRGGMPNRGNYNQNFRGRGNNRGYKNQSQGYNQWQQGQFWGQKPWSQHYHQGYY
Chain of UniProt P01130 (P01130 whole entry, looked up): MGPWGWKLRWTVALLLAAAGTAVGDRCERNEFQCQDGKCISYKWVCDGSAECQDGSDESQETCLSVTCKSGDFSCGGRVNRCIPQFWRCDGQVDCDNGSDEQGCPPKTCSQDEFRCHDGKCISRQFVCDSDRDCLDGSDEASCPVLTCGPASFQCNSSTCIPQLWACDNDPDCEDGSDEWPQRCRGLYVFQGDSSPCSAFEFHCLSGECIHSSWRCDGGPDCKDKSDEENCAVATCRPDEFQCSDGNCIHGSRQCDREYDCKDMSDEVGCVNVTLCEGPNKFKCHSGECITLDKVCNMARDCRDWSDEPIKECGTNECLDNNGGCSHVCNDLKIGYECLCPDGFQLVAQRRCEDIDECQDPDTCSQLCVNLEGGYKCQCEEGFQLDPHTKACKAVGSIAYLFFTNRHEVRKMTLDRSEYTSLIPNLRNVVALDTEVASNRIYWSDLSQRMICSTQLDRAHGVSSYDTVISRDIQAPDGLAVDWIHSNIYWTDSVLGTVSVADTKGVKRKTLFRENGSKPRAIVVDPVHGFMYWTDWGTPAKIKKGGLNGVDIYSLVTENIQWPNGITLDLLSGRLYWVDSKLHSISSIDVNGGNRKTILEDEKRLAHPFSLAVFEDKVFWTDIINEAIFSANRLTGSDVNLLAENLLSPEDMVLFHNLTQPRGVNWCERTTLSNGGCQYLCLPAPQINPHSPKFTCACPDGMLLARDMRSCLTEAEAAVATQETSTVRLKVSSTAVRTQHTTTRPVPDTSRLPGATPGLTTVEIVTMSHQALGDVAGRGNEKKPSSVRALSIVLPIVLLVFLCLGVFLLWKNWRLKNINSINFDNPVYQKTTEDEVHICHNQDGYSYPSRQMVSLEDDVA

Target	probe-labelled cysteine peptide fold change
IKZF1_Q13422_175+178_CHLCNYACR (UniProt Q13422)	-0.0534
KCTD12_Q96CX2_50_CTVVSVPDSLLWR (UniProt Q96CX2)	0.0972
KPNB1_Q14974_765_ESCLEAYTGIVQGLKGDQENVHPDVMLVQPR (UniProt Q14974)	0.414
KPNB1_Q14974_392_DAAVMAFGCILEGPEPSQLK (UniProt Q14974)	0.132
LAP3_P28838_376_LILADALCYAHTFNPK (UniProt P28838)	0.0434
KPNA5_O15131_238_NAVWALSNLCR<|>KPNA6_O60684_238_NAVWALSNLCR<|>KPNA1_P52294_240_NAVWALSNLCR (UniProt P52294+O60684+O15131)	0.0157
IFI16_Q16666_737_LTCFELAPK (UniProt Q16666)	-0.11
IQGAP1_P46940_57_RWMEACLGEDLPPTTELEEGLR (UniProt P46940)	0.00789
IARS_P41252_400_LLVATTFTHSYPFCWR (UniProt P41252)	0.0125
HSPA4L_O95757_540_CHAEHTPEEEIDHTGAK (UniProt O95757)	-0.0538
HMOX2_P30519_265_CPFYAAEQDK (UniProt P30519)	-0.451
HNRNPK_P61978_184+185_LFQECCPHSTDRVVLIGGKPDR (UniProt P61978)	-0.234
HNRNPU_Q00839_648_GNFTLPEVAECFDEITYVELQK (UniProt Q00839)	0.16
HSP90AA1_P07900_597+598_LVTSPCCIVTSTYGWTANMER (UniProt P07900)	0.115
LDLR_P01130_377+379_CQCEEGFQLDPHTK (UniProt P01130)	-0.198
HSP90AB1_P08238_412_CLELFSELAEDK (UniProt P08238)	0.16
IKBKB_O14920_716_KSEELVAEAHNLCTLLENAIQDTVR (UniProt O14920)	0.0153
HSPH1_Q92598_796_ELNNTCEPVVTQPKPK (UniProt Q92598)	0.108

Target	probe-labelled cysteine peptide fold change
IDH3A_P50213_331_IEAACFATIK (UniProt P50213)	0.303
IGF2R_P11717_1856_DGGVCLLSGTK (UniProt P11717)	-0.0968
LDHD_Q86WU2_63_CEPPDAVVWPQNVEQVSR (UniProt Q86WU2)	-0.334
IMPACT_Q9P2X3_195_STFQAHLAPVVCPK (UniProt Q9P2X3)	-0.422
LANCL2_Q9NS86_248_CPLLYQWHR (UniProt Q9NS86)	-0.115
HNRNPLL_Q8WVV9_505_TLSGLLEWECKTDAVEALTALNHYQIR (UniProt Q8WVV9)	-0.0924
IPO4_Q8TEX9_726_KAAHEALGQFCCALHK (UniProt Q8TEX9)	-0.0458
IPO4_Q8TEX9_726_AAHEALGQFCCALHK (UniProt Q8TEX9)	-0.0691
KRT75_O95678_460_LLEGEECR<|>NEFH_P12036_411_LLEGEECR<|>KRT76_Q7RTS7_494_LLEGEECR<|>KRT74_Q86Y46_451_LLEGEECR<|>KRT73_Q8N1N4_443_LLEGEECR<|>KRT78_P02538_422_LLEGEECR<|>KRT6A_P13647_474_LLEGEECR<|>KRT6B_P35908_474_LLEGEECR<|>KRT5_P48668_479_LLEGEECR (UniProt P48668+P35908+P13647+Q86Y46+P02538+Q7RTS7+P12036+Q8N1N4+O95678)	1.25
KPNA6_O60684_427_YLVSLGCIKPLCDLLTVMDSK (UniProt O60684)	-0.101
ITGB2_P05107_472_CDTGYIGK (UniProt P05107)	0.101
HSP90AA1_P07900_598_LVTSPCCIVTSTYGWTANMER (UniProt P07900)	-0.00946
ILF2_Q12905_37_PFVPHIPFDFYLCEMAFPR (UniProt Q12905)	0.0684
HSD17B11_Q8NBQ5_215+217_TTCLCPNFVNTGFIK (UniProt Q8NBQ5)	0.115
KIDINS220_Q9ULH0_867_FLVTSATNGDVPCSDTTGIQEDADRR (UniProt Q9ULH0)	-0.0872
IL1RAP_Q9NPH3_332_SYVCHAR (UniProt Q9NPH3)	-0.0813
KDM3A_Q9Y4C1_467_AGVNSDSPNNCSGK (UniProt Q9Y4C1)	-0.0265
KDM4C_Q9H3R0_14_MEVAEVESPLNPSCK (UniProt Q9H3R0)	0.236

same assay, conditions: 50 µM; THP-1; incubation time: 4 h

Target	probe-labelled cysteine peptide fold change
IKZF1_Q13422_175+178_CHLCNYACR (UniProt Q13422)	-0.482
KCTD12_Q96CX2_50_CTVVSVPDSLLWR (UniProt Q96CX2)	-0.28
KPNB1_Q14974_765_ESCLEAYTGIVQGLKGDQENVHPDVMLVQPR (UniProt Q14974)	-0.185
KPNB1_Q14974_392_DAAVMAFGCILEGPEPSQLK (UniProt Q14974)	0.441
LAP3_P28838_376_LILADALCYAHTFNPK (UniProt P28838)	0.0196
KPNA5_O15131_238_NAVWALSNLCR<|>KPNA6_O60684_238_NAVWALSNLCR<|>KPNA1_P52294_240_NAVWALSNLCR (UniProt P52294+O60684+O15131)	-0.339
IFI16_Q16666_737_LTCFELAPK (UniProt Q16666)	-0.0776
IQGAP1_P46940_57_RWMEACLGEDLPPTTELEEGLR (UniProt P46940)	0.0214
IARS_P41252_400_LLVATTFTHSYPFCWR (UniProt P41252)	0.177
HSPA4L_O95757_540_CHAEHTPEEEIDHTGAK (UniProt O95757)	-0.483
HMOX2_P30519_265_CPFYAAEQDK (UniProt P30519)	-2.31
HNRNPK_P61978_184+185_LFQECCPHSTDRVVLIGGKPDR (UniProt P61978)	-1.28
HNRNPU_Q00839_648_GNFTLPEVAECFDEITYVELQK (UniProt Q00839)	0.0148
HSP90AA1_P07900_597+598_LVTSPCCIVTSTYGWTANMER (UniProt P07900)	-0.354
LDLR_P01130_377+379_CQCEEGFQLDPHTK (UniProt P01130)	0.243
HSP90AB1_P08238_412_CLELFSELAEDK (UniProt P08238)	0.151
IKBKB_O14920_716_KSEELVAEAHNLCTLLENAIQDTVR (UniProt O14920)	-0.00819
HSPH1_Q92598_796_ELNNTCEPVVTQPKPK (UniProt Q92598)	-0.8

Target	probe-labelled cysteine peptide fold change
IDH3A_P50213_331_IEAACFATIK (UniProt P50213)	0.39
IGF2R_P11717_1856_DGGVCLLSGTK (UniProt P11717)	-0.169
LDHD_Q86WU2_63_CEPPDAVVWPQNVEQVSR (UniProt Q86WU2)	0.36
IMPACT_Q9P2X3_195_STFQAHLAPVVCPK (UniProt Q9P2X3)	-1.61
LANCL2_Q9NS86_248_CPLLYQWHR (UniProt Q9NS86)	0.026
HNRNPLL_Q8WVV9_505_TLSGLLEWECKTDAVEALTALNHYQIR (UniProt Q8WVV9)	-0.402
IPO4_Q8TEX9_726_KAAHEALGQFCCALHK (UniProt Q8TEX9)	-0.126
IPO4_Q8TEX9_726_AAHEALGQFCCALHK (UniProt Q8TEX9)	-0.471
KRT75_O95678_460_LLEGEECR<|>NEFH_P12036_411_LLEGEECR<|>KRT76_Q7RTS7_494_LLEGEECR<|>KRT74_Q86Y46_451_LLEGEECR<|>KRT73_Q8N1N4_443_LLEGEECR<|>KRT78_P02538_422_LLEGEECR<|>KRT6A_P13647_474_LLEGEECR<|>KRT6B_P35908_474_LLEGEECR<|>KRT5_P48668_479_LLEGEECR (UniProt P48668+P35908+P13647+Q86Y46+P02538+Q7RTS7+P12036+Q8N1N4+O95678)	0.392
KPNA6_O60684_427_YLVSLGCIKPLCDLLTVMDSK (UniProt O60684)	-0.85
ITGB2_P05107_472_CDTGYIGK (UniProt P05107)	-0.117
HSP90AA1_P07900_598_LVTSPCCIVTSTYGWTANMER (UniProt P07900)	0.102
ILF2_Q12905_37_PFVPHIPFDFYLCEMAFPR (UniProt Q12905)	0.31
HSD17B11_Q8NBQ5_215+217_TTCLCPNFVNTGFIK (UniProt Q8NBQ5)	-0.449
KIDINS220_Q9ULH0_867_FLVTSATNGDVPCSDTTGIQEDADRR (UniProt Q9ULH0)	-0.0611
IL1RAP_Q9NPH3_332_SYVCHAR (UniProt Q9NPH3)	-0.034
KDM3A_Q9Y4C1_467_AGVNSDSPNNCSGK (UniProt Q9Y4C1)	0.0124
KDM4C_Q9H3R0_14_MEVAEVESPLNPSCK (UniProt Q9H3R0)	0.0354
